From PubChem BioAssay
Pf Dd2 inh = inhibitors of Plasmodium falciparum Dd2 growth; P. falciparum Dd2 growth, SYBR Green, 72 h; hits give low values; activity change, % at 10 µM; 2.3% of 94,000 active; AID 1159554; in the data active = activity change below about -80%; inconclusive = no clear call, values can overlap the other calls
T cruzi growth-1 = T. cruzi proliferation inhibition; T. cruzi beta-gal in NIH3T3, GalScreen luminescence, 90 h; inhibition, % at 8.34 µM; 5.9% of 77,000 active;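 active = mean inhibition above about 93%, with at least 55% of replicates each passing it, limit read from the data, passing the limit was not always enough; inconclusive = only one of those two conditions holds; inactive = neither condition holds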
C diff HTS = inhibitors of Clostridium difficile growth | 0.25% of 86,000 active | Clostridium difficile clinical isolate growth, OD600, 24 h; hits give low values | growth activity, negative = inhibition, % at 16 µg/mL (by protocol);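 active = mean growth activity at or below -80% and every replicate also at or below -80%; inconclusive = mean at or below -80% but some replicate above -80%; inactive = mean growth activity above -80%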;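 note: 0% = DMSO wells and -100% = levofloxacin 16 µg/mL wells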
T cruzi growth-2 = Trypanosoma cruzi proliferation inhibition | T. cruzi beta-gal in NIH3T3, GalScreen luminescence, 90 h | shares compounds with T cruzi growth-1 | inhibition, % at 8.35 µM | 72% of 5,600 active | AID 651739;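 active = mean replicate inhibition above about 95% and at least 55% of replicates individually reaching it, limit read from the data; inconclusive = only one of the two criteria is met; inactive = neither criterion is met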
T cruzi growth-3 = inhibitors of T. cruzi proliferation | inhibition, % at 2.09 µM | T. cruzi beta-gal in NIH3T3, GalScreen luminescence, 90 h | 21% of 5,600 active | shares compounds with T cruzi growth-1;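 active = mean inhibition above about 95%, with at least 55% of replicates also reaching it, limit read from the data; inconclusive = meets just one of the two conditions; inactive = meets neither condition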;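 note: plate controls were neutral control median for no effect and positive control median for full effect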
NIH3T3 tox = cytotoxicity in mouse NIH/3T3 fibroblasts; AID 651742; cytotoxicity (signal decrease), % at 8.35 µM; 14% of 5,600 active; shares compounds with T cruzi growth-1; NIH/3T3 viability, CellTiter-Glo ATP luminescence, 90 h;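 active = mean signal decrease across replicates above about 35% based on untreated-well scatter, with enough replicates individually passing, limit read from the data; inconclusive = no rule stated though some were filed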;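 note: 0% = median of neutral control wells and 100% = median of positive control wells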
NIH3T3 tox 2 = NIH/3T3 (mouse) viability loss | shares compounds with T cruzi growth-1 | NIH/3T3 viability, CellTiter-Glo ATP luminescence, 90 h | inhibition, % at 24.9 µM | 56% of 5,600 active;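 active = mean loss of cell viability signal at or above a set limit, and enough replicates individually reaching it; inconclusive = meets only the mean limit or only the replicate share; inactive = meets neither condition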;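 note: 0% = median of neutral control wells and 100% = median of positive control wells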
The depositor's hits bear a star; u = inconclusive; x = no result shown; + = active, no number. The list is not random: actives were taken first. Their share in the collection is about 6.7%.

SMILES	Pf Dd2 inh	T cruzi growth-1	C diff HTS	T cruzi growth-2	T cruzi growth-3	NIH3T3 tox	NIH3T3 tox 2
C[C@@H]1CCCCO[C@@H](CN(C)Cc2ccc3c(c2)OCO3)[C@@H](C)CN([C@H](C)CO)C(=O)c2cc(NS(=O)(=O)c3ccc(Cl)cc3)ccc2O1	-8	90	x	x	x	x	x
CC(C)(C)[S@](=O)N1Cc2cc(C(=O)NCCc3ccncc3)nc(-c3cccc(-c4ccc(C#N)cc4)c3)c2[C@@H]1CCO	-74	97*	x	112*	91	46*	39*
COc1ccc(NC(=O)N(C)C[C@@H]2Oc3ccc(NC(=O)NC4CCCCC4)cc3CC(=O)N([C@H](C)CO)C[C@H]2C)cc1	12	-5	1	x	x	x	x
COc1cccc(S(=O)(=O)N(C)C[C@H]2Oc3cc(C#CCN(C)C)ccc3S(=O)(=O)N([C@@H](C)CO)C[C@H]2C)c1	-65	57	11	x	x	x	x
COC(=O)[C@H]1[C@H](CO)[C@H]2Cn3c(ccc(-c4cccc(C(=O)N(C)C)c4)c3=O)[C@H]2N1CC1CC1	x	44	2	x	x	x	x
C[C@H](CO)N1C[C@H](C)[C@H](CN(C)C(=O)C2CCCCC2)OCCCC[C@H](C)Oc2ccc(NC(=O)Nc3cccc4ccccc34)cc2C1=O	24	121*	-10	105*	54	-17	-9
C[C@@H]1CCCCO[C@H](CN(C)S(=O)(=O)c2ccccc2)[C@H](C)CN([C@H](C)CO)C(=O)c2cc(NC(=O)Nc3ccccc3)ccc2O1	-85*	103*	x	113*	61	18	34*
C[C@H](CO)N1C[C@H](C)[C@H](CN(C)Cc2ccc(C(F)(F)F)cc2)Oc2ccc(NC(=O)c3ccncc3)cc2CC1=O	6	66	3	x	x	x	x
C[C@@H]1CN([C@@H](C)CO)C(=O)Cc2cc(NC(=O)CCCCCC(=O)Nc3ccccc3N)ccc2O[C@@H]1CN(C)CC1CC1	25	x	-1	x	x	x	x
C[C@@H]1CN([C@@H](C)CO)S(=O)(=O)c2ccc(-c3ccc(C#N)cc3)cc2O[C@H]1CN(C)Cc1cccc(F)c1	-24	x	13	x	x	x	x
C[C@H]1CN([C@@H](C)CO)S(=O)(=O)c2ccc(-c3ccccc3F)cc2O[C@@H]1CN(C)Cc1ccncc1	-26	116*	-5	101*	100*	40*	104*
O=C(C[C@@H]1CC[C@@H](NC(=O)Cc2cccnc2)[C@@H](CO)O1)Nc1ccc(-c2ccccc2)cc1	-7	-33	x	x	x	x	x
C[C@H](O)C#Cc1ccc([C@@H]2[C@@H](CO)N3CCCCN(S(=O)(=O)c4ccccc4)C[C@@H]23)cc1	-16	24	-4	x	x	x	x
COc1ccc2c3c(n(C)c2c1)[C@H](CO)N(C(=O)CC1CC1)CC31CCN(C(=O)C2CCCC2)CC1	-42	x	-7	x	x	x	x
C[C@H]1CCCCO[C@H](CN(C)C(=O)c2ccccc2)[C@@H](C)CN([C@@H](C)CO)C(=O)c2cc(NC(=O)Nc3ccc4c(c3)OCO4)ccc2O1	-26	55	10	x	x	x	x
Cc1cccc(-c2ccc([C@H]3[C@H](CO)N4CCCCN(C(=O)c5ccncc5)C[C@@H]34)cc2)c1	17	68	-3	x	x	x	x
C[C@@H]1CN([C@H](C)CO)C(=O)c2ccccc2-c2ccccc2CO[C@@H]1CN(C)S(=O)(=O)c1ccc(Cl)cc1	-49	93	8	x	x	x	x
CO[C@H]1CN(C)C(=O)c2ccc(NC(=O)Cc3ccccc3)cc2OC[C@H](C)N(C)C[C@@H]1C	-2	x	-3	x	x	x	x
C[C@H]1CCCCO[C@@H](CN(C)S(=O)(=O)c2ccccc2)[C@@H](C)CN([C@@H](C)CO)C(=O)c2cc(NS(=O)(=O)c3ccc(F)cc3)ccc2O1	-84*	101*	-16	107*	64	-5	12
CS(=O)(=O)N1CCCCN2[C@@H](CO)[C@H](c3ccc(C#Cc4ccccn4)cc3)[C@@H]2C1	-39	u	2	108*	47	-7	13
O=C(N[C@H]1CC[C@H](CCn2cc(C3(O)CCCC3)nn2)O[C@@H]1CO)C1CCOCC1	10	52	x	x	x	x	x
Cc1cccc(-c2ccc([C@H]3[C@H]4CN(S(=O)(=O)c5ccccc5C)CCCCN4[C@H]3CO)cc2)c1	-10	103*	-7	106*	92	2	38*
Cc1cccc(S(=O)(=O)N2CCCCN3[C@H](CO)[C@@H](c4ccc(C#C[C@H](C)O)cc4)[C@H]3C2)c1	-24	u	7	80	25	9	33*
CCCN(C)C[C@H]1Oc2cc(C#Cc3ccccc3OC)ccc2S(=O)(=O)N([C@@H](C)CO)C[C@H]1C	-63	97*	5	106*	80	7	105*
C/C=C/c1ccc([C@@H]2[C@@H](C#N)N(c3ncc(CC)s3)[C@@H]2CO)cc1	-37	u	6	101*	107*	19	38*
SMILES	Pf Dd2 inh	T cruzi growth-1	C diff HTS	T cruzi growth-2	T cruzi growth-3	NIH3T3 tox	NIH3T3 tox 2
O=S(=O)(NC[C@@H]1[C@@H](c2ccccc2)[C@@H](CO)N1CC1CC1)c1ccccc1	-17	-17	0	x	x	x	x
COc1ccc(NC(=O)Nc2ccc3c(c2)C(=O)N([C@@H](C)CO)C[C@@H](C)[C@@H](CN(C)Cc2ccccc2)OCCCC[C@@H](C)O3)cc1	-63	92	-3	x	x	x	x
C[C@H](CO)N1C[C@H](C)[C@H](CN(C)C(=O)Cc2cccnc2)Oc2ncc(-c3ccccc3)cc2C1=O	-20	-4	x	x	x	x	x
CN1c2ccc(-c3cccc(F)c3)cc2[C@H]2[C@H](CCN2C(=O)C2CC2)[C@H]1CO	0	66	12	x	x	x	x
C/C=C/c1ccc([C@@H]2[C@@H](CO)N(c3nc(CC)cs3)[C@@H]2CNC(C)C)cc1	-78	92	4	x	x	x	x
C[C@H](CO)N1C[C@H](C)[C@@H](CN(C)Cc2ccccc2F)Oc2cc(C#CCN(C)C)ccc2S1(=O)=O	-60	105*	-4	105*	67	55*	104*
CN(C)CC(=O)Nc1ccc2c(c1)[C@@H]1C[C@H](CC(=O)NCCc3ccccc3)O[C@@H](CO)[C@@H]1O2	5	x	1	x	x	x	x
C[C@H](CO)N1C[C@H](C)[C@H](CN(C)C(=O)Nc2ccccc2)OCCCC[C@H](C)Oc2ccc(NS(=O)(=O)c3cccs3)cc2C1=O	x	42	5	x	x	x	x
CN1[C@@H]2c3ccc(-c4ccc(F)cc4)c(=O)n3C[C@@H]2[C@@H](CO)[C@@H]1C(=O)Nc1ccccc1	x	+	-3	-21	-34	-27	-5
